Assay results: PubChem BioAssay AID588855 (National Center for Advancing Translational Sciences (NCATS), 2011)
Among all 410,000 compounds or so, about 5,000 (1.2%) were called active. About 13% were inconclusive and are not listed. Calls follow the shape of the dose curve; as a rule, active = well fitted inhibition curve with a large enough effect; inconclusive = small, poorly fitted or top-dose-only effect; inactive = no such curve, though single readings can be large or run the other way. For the sample, actives were picked, then their nearest neighbours and some compounds at random.

experiment: qHTS for Inhibitors of TGF-b; conditions: HepG2 CAGA-GFP TGF-b/SMAD3 reporter, GFP fluorescence, 18 h, TGF-beta stimulated, 500 pg/mL final; series mostly up to 46.1 µM; activity, negative = inhibition: at the top concentration; also: nearly all actives have a fitted effect of over 65% in size
From the text: TGF-b is a main component in the TGF-b signaling pathway which plays diverse roles in cellular and development pathways. TGF-b is the mediated by the transcription factors Smads. Although the Smad-dependent pathway is the primary canonical TGF-b signaling node, TGF-b1 can also activate alternative signaling pathways, including those involving MAPK (ERK, JNK and p38). This interaction may mediate or enhance Smad-dependent responses, or can exert Smad-independent effects. The complexity of this signaling cascade allows the TGF-b superfamily to perform unique, overlapping or redundant functions. We believe that targeting the TGF-beta pathway at the Smad-transcription factor level may eliminate the consequences of disrupting the entire pathway and offer specificity without affecting other signaling pathways. Smad3 is the primary transducer of TGF-b's signals and Smad3 regulates many functions attributed to TGF-b signaling. We hypothesize that Smad3 inhibitors will selectively eliminate Smad3-specific TGF-beta signals without undesired off-target effects. We aim to identify Smad3-small molecule antagonists using a quantitative high throughput screening (qHTS) approach.
A high-throughput assay was developed to screen the NIH Molecular Libraries Small Molecule Repository (MLSMR). This is a cell based assay, where TGF-b is tagged with GFP. A counterscreen is run that looks at cytotoxicity (please see summary AID).
MH087449NIH Chemical Genomics Center [NCGC]
NIH Molecular Libraries Probe Centers Network [MLPCN]
Assay Submitter (PI): Sushil Rane, National Institute of […]
Suspensions of trypsinized HEPG2 CAGA-GFP cells were dispensed into white, tissue culture-treated, solid 1536-well plates at 5uL/well (1000 cells/well final concentration) in DMEM medium supplemented with 1% FBS. Plates were incubated at 37 degrees C for 2 hours, after which 23 nL of compounds or DMSO were delivered to each well using a pin tool. One uL of recombinant TGF-beta in DMEM (1% FBS) was then dispensed (500 pg/mL final concentration), and plates were incubated at 37 degrees C for 18 hours. The plates were measured on an Acumen eX3 Explorer plate reader for GFP fluorescence (ex488/em500-530). GFP values were calculated by determining the mean GFP fluorescence of individual cells, and compiling these values for each well to determine a total well GFP signal. The %Activity was determined from the corrected fluorescence values. A titration of the known TGF-B inhibitor SB431542 was included to monitor plate performance, while unstimulated HEPG2 (-TGF-B) control wells were used to normalize %Activity of identified inhibitors; unstimulated wells corresponded to 100%Activity (full inhibition), while stimulated cell controls (+DMSO) were used to normalize 0%Activity (no inhibition).
Concentration-response curves were fitted to the signals arising from the resulting fluorescence. The concentration-effect curves were then classified based on curve quality (r2), response magnitude and degree of measured activity, and compounds were subsequently categorized based on their curve class.
Potency is read from the fitted curve at half-maximal effect.

Compound	activity, negative = inhibition	Potency
COc1ccccc1C(=O)Nc1ccc(Nc2ccccc2)cc1	0% (inactive)	
Cc1ccc(-c2cccc([C@H]3[C@@H]4C=CC[C@@H](C)[C@@H]4C(=O)N3Cc3ccccc3)c2)cc1		20 µM (active)
CC(=O)c1cccc(NC(=O)c2nc(-c3ccccc3)n(-c3cccc(C)c3)n2)c1	-25.9% (inactive)	
CC(=O)c1nn(-c2ccc(OC(F)(F)F)cc2)nc1Nc1ccccc1	-3.72% (inactive)	
CCN(C(=O)CN1C(=O)/C(=C/c2ccc(F)cc2)SC1=S)C1CCS(=O)(=O)C1 (configuration not stated)	-28.5% (inactive)	
Cc1ccc(NC(=O)CSc2nc3c([nH]c4ccccc43)c(=O)n2-c2ccccc2)c(C)c1	-16.8% (inactive)	
O=C(CSc1oc(-c2ccc(F)cc2)nc1S(=O)(=O)c1ccc(Br)cc1)NC1CCCCC1	11.8% (inactive)	
CC(=O)c1ccc(-c2cnc3c(NC=O)cc(-c4cccc(NS(C)(=O)=O)c4)cn23)cc1		7.08 µM (active)
Cc1cc2c(cc1C)N1C(=O)c3cc4ccccc4cc3NC(=O)C1C(=O)N2 (configuration not stated)		12.6 µM (active)
O=[N+]([O-])c1ccccc1SNc1ccccn1	-21.9% (inactive)	
Cc1cccc2sc(N(CCCN(C)C)C(=O)CCS(=O)(=O)c3ccccc3)nc12		3.16 µM (active)
CCCOc1ccc(-c2cccc(NS(=O)(=O)c3ccccc3)c2)nn1		10 µM (active)
CCOC(=O)c1ccc(NC(=O)CC2C(=O)N(c3cccc(OC)c3)C(=O)N2C2CCCCC2)cc1 (configuration not stated)	-42.9% (inactive)	
CCOc1ccc(NC(=O)c2cnn(-c3ccccc3)c2-n2cccc2)cc1	-1.27% (inactive)	
CCOc1cccc2sc(N3CCN(C(=O)C4CC4)CC3)nc12	0.888% (inactive)	
CCCCCCCCn1c2c(c(=N)c3c1CCC3)CCCC2		8.91 µM (active)
CCC(=O)N1CCc2cc(S(=O)(=O)NC(Cc3ccccc3)C(=O)NCc3ccc(C)cc3)ccc21 (configuration not stated)	-28.1% (inactive)	
COC(=O)c1cnn(-c2ccc(C(=O)Nc3ccc(OC(F)(F)F)cc3)cc2)c1N	-19.7% (inactive)	
CN(CC(=O)Nc1ccccc1C(F)(F)F)C(=O)Cc1ccccc1F	-1.45% (inactive)	
Cn1c(C(=O)Nc2cccc(C(F)(F)F)c2)cc2c(=O)n3ccccc3nc21	-8% (inactive)	
CCC1=Nc2cc(C(=O)NCC(C)c3ccccc3)ccc2Sc2ccc(C)cc21 (configuration not stated)	4.45% (inactive)	
Cc1cccc(N2CCN(C(=O)c3oc(=O)c4ccccc4c3-c3ccccc3)CC2)c1C	0% (inactive)	
COc1ccc(OC)c(NC(=O)/C=C/c2ccc(C)o2)c1	39.7% (inactive)	

Compound	activity, negative = inhibition	Potency
COC(=O)c1ccc(NC(=O)CSc2n[nH]c(-c3ccccc3)n2)cc1	-26.8% (inactive)	
O=C(Cc1cccs1)NCc1cccc(C(F)(F)F)c1	32.4% (inactive)	
COc1ccccc1Nc1c2c(nc3ccc(NC(=O)/C=C/c4cc(OC)c(OC)c(OC)c4)cc13)CCCC2		4.47 µM (active)
Cc1ccc(CN2CCC(CNC(=O)c3cnn(-c4ccc(C)cc4)c3C3CCN(C(=O)OC(C)(C)C)CC3)CC2)cc1	-19.3% (inactive)	
Cc1ccc(-n2ncc(C(=O)NC3CC3)c2C2CCN(C(=O)OC(C)(C)C)CC2)c(C)c1	3.65% (inactive)	
CCCCNS(=O)(=O)CCNCc1ccccc1OC	6.03% (inactive)	
CCOC(=O)c1c(NC(=O)c2ccc(S(=O)(=O)N(CC)CC)cc2)sc2c1CCCCC2	-9.19% (inactive)	
CC(=O)c1ccc(Nc2nc(C(N)c3ccccc3)cs2)cc1 (configuration not stated)	-0.831% (inactive)	
Cc1cccc(OCC(=O)N(Cc2ccc(C(C)C)cc2)Cc2ccco2)c1C	-18.9% (inactive)	
Cc1ccn2c(Nc3ccc4c(c3)OCCO4)c(-c3ccc(C)s3)nc2c1	23.7% (inactive)	
COc1cc(C(=O)N2CCC(c3ccncc3)CC2)cc(OC)c1OC	0.25% (inactive)	
FC(F)(F)c1cccc(N/N=C/c2ccccc2)c1		11.2 µM (active)
COc1ccc2[nH]c3c(c2c1)CCN1C(=O)C(CC(=O)NCCCN(C)C)C[C@H](C(=O)N2CCOCC2)[C@@]31CCC1CCCC1 (some centres not stated)	3.02% (inactive)	
COc1ccccc1CNC(=O)c1ccc(-n2c(C)cc3c2CCCC3)cc1	-1.18% (inactive)	
Cc1cc(OCC(=O)Nc2ncn[nH]2)c(C)c(C)c1Br	2.13% (inactive)	
Cc1ccc(S(=O)(=O)N(CC(=O)Nc2ccc(Cl)cc2Cl)c2ccccc2C)cc1	-23.3% (inactive)	
COc1ccc(C(=O)NCc2ccc(C)cc2)cc1S(=O)(=O)N1CCCC1	-0.243% (inactive)	
CCOC(=O)N1CCN(c2cc(C)c([N+](=O)[O-])cc2F)CC1	7.48% (inactive)	
COc1ccccc1-c1cc(C(F)(F)F)nc(S(=O)(=O)CCCC(=O)Nc2ccc(F)cc2F)n1		3.98 µM (active)
Cc1ccc(C)n1NC(=O)c1ccc([N+](=O)[O-])cc1	-1.59% (inactive)	
Cc1c(CNC(C)c2ccccc2)c(C(=O)O)c(C)n1Cc1c(F)cccc1Cl (configuration not stated)	1.13% (inactive)	
CCN(CC)C(=O)[C@H]1CC(CC(=O)NCc2ccco2)C(=O)N2CCc3c([nH]c4ccccc34)[C@]12C (some centres not stated)	-5.13% (inactive)	
Cc1ccc(C(=O)Nc2c(C(=O)NC(C)(C)C)oc3ccccc23)cc1	-5.94% (inactive)	

Compound	activity, negative = inhibition	Potency
Cc1ccc(Nc2ccccc2N)cc1	27.6% (inactive)	
COc1ccc(-c2nc(=N)sn2-c2ccccc2)cc1	-2.14% (inactive)	
O=C(O)c1ccc2c(c1)N(Cc1ccc(F)cc1)C(=O)c1ccccc1S2=O (configuration not stated)	-28.9% (inactive)	
CN(C(=O)CCN1C(=O)/C(=C/c2ccccc2F)SC1=S)C1CCS(=O)(=O)C1 (configuration not stated)	-10.2% (inactive)	
O=C(Cc1ccc(Cl)cc1)c1ccccc1	12.7% (inactive)	
Fc1cccc(Cc2c(-c3cccc(Cl)c3)nc3ccc(Br)cn23)c1		14.1 µM (active)
COc1ccc(CNC(=O)C[C@H]2C[C@H](C(=O)N3CCOCC3)[C@@]3(CCC4CCCC4)c4[nH]c5ccc(Cl)cc5c4CCN3C2=O)cc1OC		1.78 µM (active)
CCC(=O)Nc1ccc(C)cc1-c1nc2ccccc2n(Cc2ccccc2)c1=O	-5.27% (inactive)	
COc1c(Cl)cc(Cl)cc1C(=O)Nc1cccc2cccnc12	17.3% (inactive)	
Cc1nn(-c2ccc(N3CCCCC3)nn2)c(C)c1CCC(=O)NCc1ccc(F)cc1	-26.8% (inactive)	
CCCN(CCC)C(=O)Cn1c(=O)n(-c2ccc(Cl)cc2)c(=O)c2c3c(sc21)CCCCC3	0.91% (inactive)	
CCc1nn(CCCC(=O)NCc2ccccc2OC)c(=O)c2cc3occc3n12	-7.43% (inactive)	
Cc1cc(C)cc(NC(=O)Cc2csc(C)n2)c1	0% (inactive)	
COc1cncc(-c2cnc3sc(NCCc4ccccn4)nn23)c1		7.94 µM (active)
Nc1ccc(/C=C/c2ccnc3ccccc23)c([N+](=O)[O-])c1	1.61% (inactive)	
O=C(OCC(=O)N1CCN(C(=O)c2ccco2)CC1)c1c(Cl)cccc1Cl	-17.9% (inactive)	
COc1ccc(C(F)(F)F)cc1NC(=O)c1sc2nc(-c3cccs3)ccc2c1N	7.6% (inactive)	
OCCNc1nc(Nc2ccc(Cl)c(Cl)c2)nc2ccccc12		11.2 µM (active)
Oc1c(C(c2ccccn2)N2CCOCC2)ccc2cccnc12 (configuration not stated)		3.98 µM (active)
Cc1cccc(NC(=O)Cn2c(C(F)(F)F)nc3ccccc32)c1C	-19.4% (inactive)	
O=C(NNc1ccccc1Cl)C(O)(c1cccc(C(F)(F)F)c1)c1cccc(C(F)(F)F)c1		15.8 µM (active)
Cc1ccc2nc(/C(C#N)=C/c3ccccc3F)[nH]c2c1	-31.6% (inactive)	
COc1ccccc1NC(=O)/C=C/C(N)=O		12.6 µM (active)

Compound	activity, negative = inhibition	Potency
O=[N+]([O-])c1ccc(C=Nc2ccc(Cl)cc2Cl)s1		10 µM (active)
O=C(Nc1ccc(Br)cc1)c1ccc(Br)c(S(=O)(=O)NCc2ccccc2)c1		12.6 µM (active)
CC(C)OCCCn1c(SCC(=O)c2ccccc2)nc2c(sc3ccccc32)c1=O	-15.3% (inactive)	
O=C1NC[C@H](Cc2ccc(O)cc2)N(C[C@H]2CCCN2C[C@H](Cc2ccccc2)N2C[C@H](Cc3ccccc3)N(CCc3ccccc3)C(=O)C2=O)C1=O	-8.11% (inactive)	
O=C(CCS(=O)(=O)c1ccccc1)Nc1nc2c(s1)CCCC2	-22.5% (inactive)	
CC(Sc1oc(-c2ccco2)nc1S(=O)(=O)c1ccc(Br)cc1)c1ccccc1 (configuration not stated)	-17.3% (inactive)	
CCCn1c2ccccc2c2cnn(CC(=O)NCCCOC(C)C)c(=O)c21	-16.6% (inactive)	
Cc1ccc(NC(=O)C2CCCN2S(=O)(=O)c2cccc3cccnc23)c(C)c1 (configuration not stated)	-4.43% (inactive)	
CCN(CC)c1ccc(NC(=O)Cn2nc3c(cc2=O)CCCC3)c(C)c1	0.157% (inactive)	
Fc1ccccc1Cc1ccc(Cl)nn1	-7.59% (inactive)	
CC(C)OCC(O)CN1CCN(C(c2ccccc2)c2ccccc2)CC1 (configuration not stated)	3.7% (inactive)	
CCOc1ccc2nc(C(=O)N3CCCC(C)C3)sc2c1 (configuration not stated)	3.8% (inactive)	
Fc1ccc(C(Nc2ccc(Cl)c(C(F)(F)F)c2)c2nnc(-c3ccccc3)o2)cc1 (configuration not stated)		10 µM (active)
Cc1ccc(C(=O)NC23CC4CC(CC(C4)C2)C3)c(Cl)c1	1.93% (inactive)	
C[C@@H](CN1CCC[C@H]1CN1C(N)=NC[C@@H]1Cc1ccccc1)N1C[C@@H](Cc2ccccc2)N(CCCC2CCCC2)C1=N	4.53% (inactive)	
Cc1noc(C)c1S(=O)(=O)Nc1cc(C(F)(F)F)ccc1N1CCOCC1	-7.13% (inactive)	
CCCCN(CC)CCCNC(=O)c1nn(C)c2c1CSc1ccccc1-2	-0.617% (inactive)	
COc1ccc(CCNC(=O)CCCCn2c(=O)c3ccccc3n(Cc3ccccc3)c2=O)cc1OC	4.39% (inactive)	
CN1CCN(c2ccc([N+](=O)[O-])c(Sc3nc4ccccc4[nH]3)c2)CC1	4.28% (inactive)	
CCCCN1CC(c2nc3ccccc3n2CCCCOc2ccc(C)cc2C)CC1=O (configuration not stated)		11.2 µM (active)
O=C(CCC(=O)c1ccccc1)NCc1cccc(C(F)(F)F)c1	-3.04% (inactive)	
CCOC(=O)c1ccc(NC(=O)c2nc(SCc3ccc(F)cc3)ncc2Cl)cc1	-12.1% (inactive)	
C=CS(=O)c1sc(Cl)c(N2CCOCC2)c1[N+](=O)[O-] (configuration not stated)		11.2 µM (active)
